# High-throughput results (PubChem BioAssay)
# BJeLR viability = BJeLR cell viability loss | BJeLR (HRASV12) viability, CellTiter-Glo ATP luminescence, 48 h | inhibition, % (concentration not given with the values) | 300,000 tested, 0.17% active | AID 1554; in the data active = inhibition above about 50%; inconclusive = no clear call, values can overlap the other calls
# PrPC TRFRET = reduces human prion protein on the cell surface | P04156 | cell surface PrPC, TR-FRET read-out | inhibition, % at 13.8 µM | 370,000 tested, 0.43% active | AID 720596; in the data active = inhibition above about 24%; note: 0% = median of the test wells and 100% = reference compound wells
# PrP UTR inh = inhibition of PrP 5' UTR reporter expression; cell-based PrP 5' UTR mRNA reporter, plate reader; inhibition, % (no concentration beside the values); 340,000 tested, 0.35% active; in the data active = inhibition above about 52%; note: 0 = median of the neutral control wells
# 3CLpro inhibitor = SARS-CoV 3CLpro protease inhibition | P0C6X7 | recombinant SARS-CoV 3CLpro, quenched FRET peptide cleavage | inhibition, % at 6 µM | 290,000 tested, 0.14% active; in the data active = inhibition above about 12%
# SSB-PriA inh = inhibitors of Klebsiella pneumoniae PriA binding to SSB C-terminal tail; AlphaScreen SSBct-PriA binding, biotinylated peptide; inhibition, % at 33 µM; 430,000 tested, 0.6% active; in the data active = inhibition mostly above about 37%, no sharp cut-off; inactive = mostly below about 20%;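 note: plate controls were negative control peptide for no effect and reference peptide for full effect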
# PrP UTR cherry = prion 5' UTR mRNA inhibition, cherry-pick retest. cell-based prion protein 5' UTR reporter, plate reader. AID 504592. shares compounds with PrP UTR inh. 1,100 tested, 48% active. inhibition, % at 2.5 µM; in the data active = inhibition above about 54%; inconclusive = no clear call, values can overlap the other calls
# Starred values were filed as active, the others as inactive; i = inactive; ? = inconclusive; / = no result given; ! = a repeat was not active. Compounds with a hit are over-represented: about 1.2% of the library has one in this group of screens.
SMILES,BJeLR viability,PrPC TRFRET,PrP UTR inh,3CLpro inhibitor,SSB-PriA inh,PrP UTR cherry
CCc1ccc(-c2nc(CN3CCC(C(=O)NCCN(CC)c4ccccc4)CC3)c(C)o2)cc1,18,-3,5,0,28,/
Cc1ccc2nc(N(CCCN(C)C)C(=O)c3ccc4c(c3)CCCC4)sc2c1,-2,-16,-1,-3,26,/
O=C(c1ccccc1F)N1CCC(c2ccsc2)CC1,/,/,/,/,-6,/
O=C(NCC1CCCN1c1nccs1)c1ccc(F)cc1Cl (stereo not given),/,/,/,/,4,/
C[C@H]1CCC/C=C/[C@@H]2C[C@H](O)C[C@H]2[C@@H](O)/C=C/C(=O)O1,/,93*,86*,/,-16,91*
Cc1ccc(N)c(C)c1,/,-3,-12,/,12,/
O=C(Cc1ccc(Cl)cc1)NC1CCC(Oc2ncccn2)CC1 (stereo not given),/,/,/,/,-15,/
NCCCS(=O)(=O)O,-17,6,74*!,3,-8,-7
COc1ccc(/C=C/CN2CCN(Cc3ccccc3)C(CCO)C2)cc1 (stereo not given),1,-4,76*,1,0,-57
c1ccc(CNCCc2c[nH]c3ccccc23)cc1,1,1,-20,-2,0,/
CSc1ncccc1C(=O)NCc1cncc(-c2cccs2)c1,/,/,/,/,-8,/
O=C(COC(=O)c1ccc[nH]c1=O)Nc1ccc(N2CCCCC2)cc1,/,6,62*,/,-1,?
O=C(Cc1ccc(-n2c(=O)c3ccccc3n(Cc3ccccc3F)c2=O)cc1)NCc1cccs1,/,/,/,/,-12,/
COC(=O)c1c(N)sc(C(=O)NCCc2ccccc2)c1C,14,13,70*,5,-1,64*
O=C1c2cc(CO)cc(O)c2C(=O)c2c(O[C@@H]3OC(CO)[C@@H](O)[C@@H](O)[C@@H]3O)cccc21 (stereo not given in full),-4,-49,-4,/,-15,/
Clc1cccc(CSc2ncn(-c3ccccc3)n2)c1,7,1,-30,-2,-57,/
c1ccc(-c2nc(-c3ccccn3)no2)cc1,14,-7,46,-5,3,/
O=C(CSc1ccc2nnc(-c3ccccc3)n2n1)NCc1ccco1,-7,-9,-3,2,2,/
Cc1ccc(F)cc1NC(=O)CSc1nc(N2CCCCC2)nc2ccccc12,/,/,/,/,-18,/
COc1ccc(S(=O)(=O)C2CN(C(=O)C(c3ccccc3)c3ccccc3)C2)cc1,/,/,/,/,-2,/
Cc1ccc(C(=O)CN2C(=O)c3ccccc3S2(=O)=O)cc1,0,-6,65*,2,3,74*
COc1ccc(C(C)=O)cc1CSc1nc2cc(Cl)ccc2o1,-1,6,57*,5,2,-62
CCOC(=O)c1[nH]c2ccc(OC)cc2c1NC(=O)c1ccc2c(c1)OCO2,5,-4,-12,0,-9,/
COC(=O)Cc1c(O)ccn(Cc2ccc(OC)c(OC)c2)c1=O,0,2,63*,3,2,-8
CCOCCOC(=O)c1[nH]c2c(c1C)C(=O)CC(c1ccccc1)C2 (stereo not given),53*,21,81*,0,-8,91*
SMILES,BJeLR viability,PrPC TRFRET,PrP UTR inh,3CLpro inhibitor,SSB-PriA inh,PrP UTR cherry
Cc1c(/C=N\NC(=O)C2COc3ccccc3O2)c2ccccc2n1C (stereo not given),22,4,67*,0,/,83*
COC(=O)CCn1nnc(-c2ccc(C(C)C)cc2)n1,2,-11,73*,2,-43,70*
Cc1nc2c(ccc3c([N+](=O)[O-])cccc32)c(C)c1C,-1,-5,71*,2,11,-53
COC(=O)c1cn(NC(=O)c2ccccc2[N+](=O)[O-])c(=O)c2ccccc12,/,-4,56*,5,-9,-41
Cc1cccc(/C=C2\CCC(=C3SCCCS3)C2=O)c1,5,-3,55*,4,11,?
COc1cccc(N=C2CC(C)(C)CC(=O)C2=C(O)c2ccccc2)c1,/,/,/,/,-9,/
Cc1ccc(CC(=O)N2CCN(c3ccccc3)CC2)cc1,/,/,/,/,-6,/
COc1cc2ccccc2cc1C(=O)N(CCN(C)C)c1nc2ccc(C)cc2s1,6,-6,-12,2,36,/
N/C(=N\OC(=O)c1ccc([N+](=O)[O-])cc1Cl)c1ccccn1,-2,-6,65*,-2,/,?
CCn1c(CNC(=O)C23CC4CC(CC(C4)C2)C3)nnc1SCC(=O)Nc1nc2ccccc2s1,/,/,/,/,-1,/
COc1cc(-c2noc(C)c2/C=C/c2cccc([N+](=O)[O-])c2)cc(OC)c1OC,15,9,58*,-1,1,71*
O=C(CN1C(=O)S/C(=C\c2cccs2)C1=O)Nc1ccc(O)c(C(=O)O)c1,0,-2,-6,1,13,/
COc1ccc(CCNC(=O)CSc2nc(C)c(C)c(=O)[nH]2)cc1OC,/,/,/,/,-8,/
CCN(CCO)c1ccc(N=Nc2cc(C)[nH]n2)cc1,-2,-38,61*,2,-1,62*
Cc1ccc(C(=O)NCCc2ccccc2)cc1,0,/,59*,0,0,64*
S=C(NCc1ccco1)Nc1cc(-c2ccccc2)[nH]n1,3,5,62*,4,8,-4
O=[N+]([O-])c1ccc(C=NNc2nc(N3CCCC3)nc(N3CCCC3)n2)o1,/,/,/,/,1,/
CC(NC(=O)NC(=O)c1cccc(Cl)c1)c1ccccc1 (stereo not given),-2,-4,-11,-2,8,/
O=C(c1cc(-c2cccs2)[nH]n1)N1CCS[C@H](c2ccccc2F)CC1,/,/,/,/,0,/
CCN(CC)CCNC(=O)c1c(O)c2cc(OC)c(OC)cc2[nH]c1=O,25,-1,72*,-8,-8,-7
O=C(Nc1ccc(N2CCCCS2(=O)=O)cc1)c1ccc2c(c1)OCO2,/,/,/,/,2,/
CCCN1CCCc2cc(CN)ccc21,8,-2,-54,-4,32,/
C[C@H]1CCC/C=C/[C@@H]2C[C@H](O)C[C@H]2[C@H](O)[C@H](S(=O)c2ccc(O)cc2)CC(=O)O1 (stereo not given in full),/,89*,86*,/,-12,69*
N#Cc1nc(COc2ccc(Br)cc2)oc1N1CCCCCC1,-15,1,1,-8,24,/
CC(C)NC(=O)CCCCn1c(=O)c2ccccc2n(CC(=O)Nc2ccc(C(C)C)cc2)c1=O,/,/,/,/,0,/
SMILES,BJeLR viability,PrPC TRFRET,PrP UTR inh,3CLpro inhibitor,SSB-PriA inh,PrP UTR cherry
O=C(CN1NC(=C2CC2)C=CC1=O)Nc1nc(-c2ccccn2)cs1,/,/,/,/,31,/
CC(C)C[C@@H](C(=O)NCc1ccco1)N1C(=O)N2CCc3c([nH]c4ccccc34)[C@@]2(C)C1=O,-13,-3,-11,-3,19,/
CCN(CC)c1nc(Oc2ccc(C(=O)OC)cc2)nc(N2CCOCC2)n1,0,-1,82*,1,0,-26
CC(=O)C[C@H](O)CC(=O)[C@@H]1OC(=O)CCCCCc2ccccc21,/,0,90*,/,5,-51
Cc1cc(C(=O)CSc2nnc3ccccn23)c(C)n1-c1ccccc1,-3,-7,67*,1,13,85*
CC(=O)Nc1ccc(SCC(=O)c2cc(C)n(-c3ccccc3F)c2C)cc1,1,4,68*,-3,20,21
